Reference: PubChem BioAssay AID1209 (Sanford-Burnham Center for Chemical Genomics, 2008)
Among all 190,000 compounds or so, about 810 (0.43%) were called active. Shown is part of a subset that was picked to be rich in actives. Values without a mark were called inactive. Rule as the data show it: active = inhibition above about 50%; inactive = the rest.

The compounds below were run against Mannose-6-phosphate isomerase (Homo sapiens) (UniProt P34949) (assay: inhibitors of human PMI, primary screen, biochemical, fluorescence intensity, coupled assay (AID 1209;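 also: plate controls were DMSO vehicle for no effect and wells lacking substrate for full effect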)). Conditions: purified PMI enzyme, at 20 µM, hits give high values.
Chain of Mannose-6-phosphate isomerase (Homo sapiens) (P34949 whole entry, looked up): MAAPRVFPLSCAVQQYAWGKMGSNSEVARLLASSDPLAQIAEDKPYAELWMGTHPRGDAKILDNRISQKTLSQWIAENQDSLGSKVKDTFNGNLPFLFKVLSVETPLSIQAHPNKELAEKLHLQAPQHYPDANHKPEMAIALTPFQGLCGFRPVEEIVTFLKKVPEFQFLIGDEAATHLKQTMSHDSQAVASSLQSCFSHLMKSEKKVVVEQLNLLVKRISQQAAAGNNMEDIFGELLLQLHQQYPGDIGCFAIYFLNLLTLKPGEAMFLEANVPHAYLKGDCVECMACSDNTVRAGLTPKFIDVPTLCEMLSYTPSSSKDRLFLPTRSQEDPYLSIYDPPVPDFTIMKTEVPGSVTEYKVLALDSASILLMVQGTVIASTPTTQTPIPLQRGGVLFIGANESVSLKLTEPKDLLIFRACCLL

Row | Structure (SMILES) | inhibition
1 | Fc1ccc(C2=CC(c3ccco3)n3ncnc3N2)cc1 (centres undefined) | -42.5%
2 | COc1ccccc1NS(=O)(=O)c1cc(NC(=O)Nc2ccccc2)ccc1N1CCCCC1 | 14.8%
3 | CC1(C)CC2(CC(c3ccccc3)c3ccc(O)cc3O2)NC(=S)N1 (centres undefined) | -4.8%
4 | CCSc1nnc2nc(C)cc(C)n12 | 7.6%
5 | Cc1cccc(C)c1OCc1nnc(NC(=O)CSc2ccc(Cl)cc2)s1 | 9.2%
6 | O=[N+]([O-])c1cc(Cl)c2cccnc2c1O | 14.6%
7 | Fc1ccc(C2=Nn3c(Cc4ccccc4)nnc3SC2)cc1 | 11.2%
8 | C1=C(c2ccc(-c3ccccc3)cc2)Nc2ncnn2C1c1ccco1 (centres undefined) | 52.3% (active)
9 | Oc1c(C(c2ccccn2)N2CCOCC2)ccc2cccnc12 (centres undefined) | 60.9% (active)
10 | CCOC(=O)Cc1csc(NC(=O)C(C)(C)CC)n1 | -7.2%
11 | O=C(NCCN1C(=O)S/C(=C\c2ccccc2)C1=O)C1CCN(S(=O)(=O)c2cccs2)CC1 | 8.1%
12 | CNS(=O)(=O)c1cnccc1N1CCN(C)CC1 | 9.4%
13 | Cc1ccc(S(=O)(=O)c2ccc(C)cc2)cc1 | -0.6%
14 | CC(=O)Nc1cc(OC(C)=O)c2nonc2c1OC(C)=O | 83.9% (active)
15 | Cc1ccc(C(CC(=O)c2ccco2)SCCO)cc1 (centres undefined) | 88.3% (active)
16 | COC(=O)C1=C(C(=O)OC)SC2(S1)C(C(=O)OC)=C(C(=O)OC)SC1=C2c2cc(C)ccc2NC1(C)C | 57% (active)
17 | O=C(N/N=C/c1ccccc1C(=O)O)C(=O)N1CCCCC1 | 2.7%
18 | Cc1ccc(NC(=S)N(CCCN2CCC(C)CC2)Cc2ccco2)cc1 | 81.3% (active)
19 | CCC(=O)NC(=S)Nc1ccc(NC(=O)COc2ccc(Cl)cc2Cl)cc1 | 5.1%
20 | CCOC(=O)c1c(-c2ccc(F)cc2)cn2ccccc12 | 4.3%
21 | CCc1ccc(N2CCCn3c2nc2c3c(=O)n(CCN3CCOCC3)c(=O)n2C)cc1 | -10.4%
22 | O=C(NCc1cn2ccccc2n1)c1ccccc1 | -15.8%
23 | CCOC(=O)c1c2ccc(OCC(=O)N/N=C/c3ccc(Cl)cc3)cc2n2ccccc12 | 33.2%
24 | N#Cc1c(NCCCO)nc(NCc2ccccc2)c2c1CCN(Cc1ccccc1)C2 | 56.3% (active)
25 | COc1ccc2nc(S(=O)Cc3ncc(C)c(OC)c3C)[nH]c2c1 (centres undefined) | 72.5% (active)

Row | Structure (SMILES) | inhibition
26 | CN(C)C=Nc1c(Br)cc(Br)c2nonc12 | 70.8% (active)
27 | COc1ccc(C(=O)N/N=C(/C)c2cccc(NC(=O)C(F)(F)F)c2)cc1 | 0.4%
28 | Cc1nc2ccccc2n1CC(=O)OCC(=O)NCc1ccccc1 | -3%
29 | COC(=O)c1ccc2c(c1)C(C)(C)C(/C=C/c1ccccc1O)=[N+]2C | 39.9%
30 | O=C(NCc1ccco1)c1ccccc1-c1ccc(C(F)(F)F)cc1 | 4.9%
31 | COC(=O)C1=C(C(=O)OC)SC2(S1)C(C(=O)OC)=C(C(=O)OC)SC1=C2c2cccc(C)c2NC1(C)C | 24.5%
32 | COc1cc(OC)cc(C(=O)N[C@H](C(=O)Nc2nnc(C3CC3)s2)C(C)C)c1 | 11.7%
33 | O=C(Nc1ncccn1)c1ccc(C(F)(F)F)cc1 | 4%
34 | CC1CCC/C(=C\Nc2ccc3c(c2)OCO3)C1=O (centres undefined) | 8.9%
35 | Cc1sc(NC(=O)CCl)c(C(=O)c2ccccc2)c1C | 23.2%
36 | COC(=O)[C@@]1(Cc2ccc(F)cc2)[C@H]2c3cc(C(=O)N4CCCC4)n(CCO)c3C[C@H]2CN1C(=O)c1ccccc1 | 1.6%
37 | CC(=O)c1cc2c(=O)c3cc(C)ccc3oc2nc1C | 3.2%
38 | Cc1c(C(=O)N2CCN(c3ccc(C(F)(F)F)cn3)CC2)oc2ccccc12 | 13.3%
39 | CCOc1ccc(NC(=S)Nc2cccc3cnccc23)cc1 | 64.9% (active)
40 | CCCCC(=O)Nc1sc(C(=O)N(CC)CC)c(C)c1C(=O)OC | 58.3% (active)
41 | CCCCn1c(Cc2ccccc2)nnc1SCC(=O)Nc1cc(C)on1 | 50.8% (active)
42 | Cc1cc(SCC(=O)N/N=C/c2ccc(O)c(O)c2)c(C)cc1Br | 18%
43 | CNCCOc1ccccc1C(C)(C)C | 5.9%
44 | COc1ccc(-n2ncc3c(=O)n(Cc4c(F)cccc4Cl)cnc32)cc1 | 1.8%
45 | CC(C)CCOc1ccc(C(=O)NCCC(=O)N2CCOCC2)cc1 | 8.3%
46 | Cc1cc(C)c2[nH]c(=O)c(CN(CC3CCCO3)C(=S)Nc3ccccc3)cc2c1 (centres undefined) | 28.3%
47 | CC1(C)C(=O)OC(c2cccn2-c2ccc([N+](=O)[O-])cc2)C2(CCCCC2)C1=O (centres undefined) | 6.1%
48 | NCCCC[C@@H]1NC(=O)[C@H](CCC(=O)O)NC(=O)c2cc([N+](=O)[O-])cc(I)c2OCC[C@@H](C(N)=O)NC1=O | -36.4%
49 | CC(=O)c1ccc(Nc2cc(C)nc3ccc(C)cc23)cc1 | 11.3%
50 | COC(=O)c1cc(O)c(O)c(O)c1 | 34%

Row | Structure (SMILES) | inhibition
51 | Cc1cc(C)n(-c2nc3ccccc3n3cnnc23)n1 | -2.9%
52 | CCc1ccc(C(=O)COC(=O)c2nn(C)c(=O)c3ccccc23)cc1 | -3.7%
53 | FC(F)(F)c1cccc(Cn2c3[n+](c4ccc(C(F)(F)F)cc42)CCCCC3)c1 | 1.3%
54 | CCOC(=O)C1CCN(S(=O)(=O)Cc2ccccc2)CC1 | -11.2%
55 | O=C(CN1C(=O)c2cccc3cccc(c23)C1=O)N1CCOCC1 | 24.7%
56 | COc1cc(/C=C2\SC(c3ccc(C)cc3)=NC2=O)cc(OC)c1O | 26.7%
57 | O=C(CCN1CCN(c2ccccc2)CC1)N/N=C/c1ccc(O)c(O)c1O | 57.4% (active)
58 | O=C(O)CNC(=O)CC1S/C(=N/N=C/c2ccccc2O)NC1=O (centres undefined) | -8.1%
59 | N#CC1=C2SCN(Cc3ccccc3)CN2C(=O)CC1c1ccccc1F (centres undefined) | 25.6%
60 | Cc1ccc(OCC(=O)NCc2ccccc2)c([N+](=O)[O-])n1 | 20.4%
61 | COc1cccc(/C=N/N2CCOCC2)c1O | 4.9%
62 | CCCC(=O)Nc1cc(OC)c(OC)cc1C(=O)O | 6.8%
63 | Cc1cc(C)cc(NC(=S)N2CCN(c3ccc(F)cc3)CC2)c1 | 10%
64 | O=C(O)c1cc2c(ccc3ccccc32)o1 | 4.1%
65 | C[C@@H]1C=C(C(=O)O)O[C@H](OCc2ccc(CO)cc2)C1 | 6%
66 | COc1ccc(-c2oc(NC(=O)CSc3nncn3C)c(C#N)c2-c2ccc(OC)cc2)cc1 | 7.6%
67 | FC(F)Oc1ccc(NC(=S)Nn2cnnc2)cc1 | 55.2% (active)
68 | COc1cc(/C=N/NC(=O)c2cc3ccccc3cc2O)ccc1OCCN1CCCCC1 | 73.9% (active)
69 | CCCCNC(=S)NNC(=O)c1csc(C)c1CC | -8.1%
70 | COc1ccc(Cc2nnc(N)s2)cc1OC | -1.6%
71 | CCN(CC)C(=O)C(=O)N/N=C/c1ccc(C(=O)O)cc1 | 15.8%
72 | O=C(NCc1ccccc1)NCC12CC3CC(CC(C3)C1)C2 | 1.8%
73 | COc1ccccc1-c1nnc(NC(=O)C(C)Sc2nncn2C)s1 (centres undefined) | -2.1%
74 | O=C(OCn1nnc2ccccc2c1=O)C1COc2ccccc2O1 (centres undefined) | 12.1%
75 | Oc1ccc(C2N=C(c3ccccc3)NC(c3ccccc3)=N2)cc1 | 3.9%

Row | Structure (SMILES) | inhibition
76 | O=C(CCN1C(=O)C2CC=C(Cl)CC2C1=O)NC1CCCCC1 (centres undefined) | -7.8%
77 | CCOC(=O)N1CCN(CC(=O)Nc2cc(OCC)ccc2OCC)CC1 | 7%
78 | Oc1ccc(/C=N/N=C(c2ccccc2)c2ccccc2)c(O)c1O | 67.9% (active)
79 | COC(=O)c1ccc(Sc2ccc(Cl)cc2)c(N)c1 | 9.3%
80 | COCc1[nH]nc2c1C(c1ccc(OC)c(OC)c1)C(C#N)=C(N)O2 (centres undefined) | 2%
81 | COc1ccc2c(=O)c(-c3ccccc3)coc2c1 | 52.5% (active)
82 | O=C(Nc1nc(-c2ccccn2)cs1)C1COc2ccccc2O1 (centres undefined) | -2.1%
83 | CCN(CC)S(=O)(=O)c1ccc(/C=C/C(=O)OCC(=O)Nc2ccc(C(N)=O)cc2)cc1 | -5.2%
84 | COc1ccc(CN2C(=O)Cc3c2nc(N)c2c(N)nc(N4CCCCC4)c(C#N)c32)cc1 | 40.5%
85 | CCCCN1C(=O)Cc2c1nc(N)c1c(N)nc(N(CCC)CCC)c(C#N)c21 | 21.8%
86 | O=C(/C=C/c1ccco1)N1CCN(S(=O)(=O)/C=C/c2ccccc2)CC1 | -3.5%
87 | O=C(CN1CCN(Cc2ccccc2)CC1)N1CCCCCC1 | 60.7% (active)
88 | CN(C)/C=C(\C(=O)c1ccc(F)cc1F)c1nnnn1-c1ccccc1 | -3.7%
89 | O=C(CSc1nnnn1-c1ccc(F)cc1)NC1CCCCC1 | 15.6%
90 | CC(=O)Nc1ccc(S(=O)(=O)N2CCN(C(=O)c3cccnc3)CC2)cc1 | 17.8%
91 | COc1ccc(C(=O)N/N=C(\C)CC(=O)N2CCN(C=O)CC2)cc1 | 5.1%
92 | COc1cccc(/C=N/NC(=O)C(=O)N/N=C/c2cccc(OC)c2OC)c1OC | -0.6%
93 | COc1ccc(S(=O)(=O)n2nc(OC(C)=O)cc2N)cc1 | -1.2%
94 | CCOC(=O)c1cnc2c(-c3ccccc3)c(C)nn2c1N | 9.6%
95 | COC(=O)c1ccc(C(=O)OC)c(NC(=O)C(C)(C)C)c1 | -4.3%
96 | CC1(C)C(=O)C2(CCCCC2)C(=O)OC1c1cccn1-c1ccc([N+](=O)[O-])cc1 (centres undefined) | 2.5%
97 | COc1ccc(OCc2nnc(SCC(=O)N(C)Cc3ccccc3)n2N)cc1 | 50.1% (active)
98 | COc1ccc2c(c1)Cc1sc(NC(=O)c3ccccc3)nc1-2 | 3.2%
99 | CC(=O)Nc1ccc(NC(=O)COc2c(C)cc(Br)cc2C)cc1 | 13.2%
